{"source": "PubChem BioAssay (NCI)", "note": "The panel holds about 83,000 compounds, 20% with a hit somewhere; the sample as a whole holds those more often.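 Single-concentration screen, 48 h exposure, 96-well plates. Endpoint: percent growth. Below 10 = active.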 A number with no mark means an inactive call. Active and inactive are the calls of the source."}
{"test_system": "RXF 393 renal", "test": "NCI-60 one-dose screen, 48 h (100 = growth as untreated, 0 = no growth, -100 = all killed)", "settings": "10 µM unless noted"}
{"smiles": "c1csc(-c2cnc3nonc3n2)c1", "growth": "117%"}
{"smiles": "CC1(C)CC(=O)c2cc3c(N)c(C(=O)Nc4ccc(Cl)cc4)sc3nc2C1", "growth": "116%"}
{"smiles": "CN1C(=O)C(C(=O)/C=C/c2ccccc2C(=O)O)C(=O)N(C)C1=O", "growth": "118%"}
{"smiles": "CC(NC(=O)c1ccccc1)C(=O)Nc1ccccc1", "note": "(stereo unspecified)", "growth": "118%"}
{"smiles": "CN1CCC2(CC1)N=C(SCC(=O)Nc1cnc3ccccc3c1)C(c1ccc(Br)cc1)=N2", "growth": "24.3%"}
{"smiles": "CSc1nc(N)c2[nH]c(-c3cc4ccccc4[nH]c3=O)nc2n1", "growth": "76.8%"}
{"smiles": "C=CC(=O)N1CN(C(=O)C=C)CN(C(=O)C=C)C1", "growth": "10.2%"}
{"smiles": "CC(C)(C)[Si](C)(C)OC1[C@@H](O[Si](C)(C)C(C)(C)C)[C@@H](CNC(=O)NC(=O)NC(=O)CCl)O[C@H]1n1cnc2c(NC(=O)Nc3ccccc3)ncnc21", "note": "(stereo partly specified)", "growth": "21.9%"}
{"smiles": "CCCCCCCC/C=C/CCCCCCCC1=NC(C)(C)CN1c1ccccc1", "growth": "85%"}
{"smiles": "CCCCCCCCN(CCCCCCCC)C(=O)CCl", "growth": "103%"}
{"smiles": "COc1cc(OC)c(Cl)cc1N", "growth": "110%"}
{"smiles": "CNC(=O)c1c(NC(=O)c2ccc(C(C)C)cc2)sc2c1CCC(=O)C2", "growth": "-32.9% (active)"}
{"smiles": "COc1nccc2c(Sc3ccccc3)nc(N)nc12", "growth": "117%"}
{"smiles": "Nc1c(C(=O)Nc2ccccc2)sc2nc3c(cc12)C(=O)CCC3", "growth": "-9.9% (active)"}
{"smiles": "CCC(=O)NC1=C(Cl)C(=O)C(NC(=O)CC)=C(Cl)C1=O", "growth": "39.9%"}
{"smiles": "CCCCCCCCCCCCC1CCC(=O)O1", "note": "(stereo unspecified)", "growth": "123%"}
